Reference: PubChem BioAssay AID588683 (Broad Institute, 2011)
Results with a measured potency or affinity are listed apart. The source made the active and inactive calls. The rule behind the calls is not given here.

These molecules were tested against Kelch-like ECH-associated protein 1 (Homo sapiens) + Nuclear factor erythroid 2-related factor 2 (Homo sapiens) (UniProt Q14145+Q16236) (assay: disruptors of Keap1 binding to Nrf2 peptide – biochemical, fluorescence polarization, cherry-picked samples, dose response (AID 588683;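 note: Kelch domain of Keap1 binding a fluorescein-labelled 9mer Nrf2 peptide; more negative means stronger inhibition of peptide binding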)). Conditions: plate reader; series mostly up to 26 µM.
Kelch-like ECH-associated protein 1 (Homo sapiens) + Nuclear factor erythroid 2-related factor 2 (Homo sapiens), sequence (Q14145 whole entry, looked up, the tested form may be a part): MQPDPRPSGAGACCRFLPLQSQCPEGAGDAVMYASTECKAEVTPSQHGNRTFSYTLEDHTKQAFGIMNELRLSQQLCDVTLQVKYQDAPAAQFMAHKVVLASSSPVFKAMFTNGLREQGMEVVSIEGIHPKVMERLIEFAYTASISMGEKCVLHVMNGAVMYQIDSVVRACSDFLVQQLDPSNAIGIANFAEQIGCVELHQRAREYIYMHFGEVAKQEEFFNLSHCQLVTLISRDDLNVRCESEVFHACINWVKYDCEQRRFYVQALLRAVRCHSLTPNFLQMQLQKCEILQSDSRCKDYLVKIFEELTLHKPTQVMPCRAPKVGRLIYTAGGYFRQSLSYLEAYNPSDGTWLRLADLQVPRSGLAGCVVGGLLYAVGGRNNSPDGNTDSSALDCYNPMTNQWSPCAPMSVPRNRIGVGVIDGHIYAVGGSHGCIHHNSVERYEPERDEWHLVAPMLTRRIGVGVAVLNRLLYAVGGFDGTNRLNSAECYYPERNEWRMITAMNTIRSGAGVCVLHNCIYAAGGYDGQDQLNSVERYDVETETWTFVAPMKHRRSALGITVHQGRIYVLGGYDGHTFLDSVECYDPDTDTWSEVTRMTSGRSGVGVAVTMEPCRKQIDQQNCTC
Kelch-like ECH-associated protein 1 (Homo sapiens) + Nuclear factor erythroid 2-related factor 2 (Homo sapiens), sequence (Q16236 whole entry, looked up, the tested form may be a part): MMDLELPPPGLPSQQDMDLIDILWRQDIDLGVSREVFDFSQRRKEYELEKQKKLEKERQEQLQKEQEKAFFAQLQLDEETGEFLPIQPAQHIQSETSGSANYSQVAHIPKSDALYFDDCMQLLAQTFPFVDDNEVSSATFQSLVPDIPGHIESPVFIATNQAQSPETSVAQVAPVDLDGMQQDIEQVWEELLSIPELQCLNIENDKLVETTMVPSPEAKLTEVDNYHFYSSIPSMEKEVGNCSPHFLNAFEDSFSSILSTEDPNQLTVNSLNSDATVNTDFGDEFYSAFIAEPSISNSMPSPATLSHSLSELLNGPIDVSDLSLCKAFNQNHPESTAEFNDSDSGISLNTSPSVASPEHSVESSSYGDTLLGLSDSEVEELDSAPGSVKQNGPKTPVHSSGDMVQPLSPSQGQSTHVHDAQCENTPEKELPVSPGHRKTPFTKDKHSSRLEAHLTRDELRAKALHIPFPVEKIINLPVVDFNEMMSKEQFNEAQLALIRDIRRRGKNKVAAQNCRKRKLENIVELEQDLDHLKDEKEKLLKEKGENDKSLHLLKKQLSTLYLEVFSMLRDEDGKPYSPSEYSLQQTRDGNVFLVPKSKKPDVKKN
With `CN1/C(=C\C=C2C(=O)NC(=O)NC2=O)C(C)(C)c2ccccc21` the outcome was “inactive”. `COCCNC(=O)Cn1cc(/C=C2\C(=O)NC(=O)N(c3cccc(C)c3C)C2=O)c2ccccc21` was tested, and the outcome was “inactive”. `CCOC(=O)c1c(/N=C/c2c(O)n(-c3cccc(C)c3)c(=O)[nH]c2=O)sc2c1CCCC2` was tested, and the outcome was “inactive”. `O=C(O)c1cccc2c1NC(C(=O)O)C1CC(Sc3ccccc3[N+](=O)[O-])C(Cl)C21` (stereo unspecified) was tested, and the outcome was “inactive”. In the case of `CCCCc1ccc(C(=O)O)nc1`, the outcome is reported as “inactive”. For `Cn1cc(/C=C2\C(=O)NC(=O)N(c3ccccc3)C2=O)c2ccccc21`, the outcome was “inactive”. `CC1(O)CCN2C(=O)CCc3cccc1c32` (stereo unspecified) was tested, and the outcome was “inactive”. In the case of `COc1ccc(-n2c(CNCCc3ccc(C)cc3)nc3ccccc3c2=O)cc1`, the outcome is reported as “inactive”. `CCn1cc(C=C2C(=O)NC(=O)NC2=O)c2ccccc21` was tested, and the outcome was “inactive”. With `CN1CC=C2C(C#N)=C(N)C(C#N)(C#N)C(c3ccncc3)C2C1` (stereo unspecified) the outcome was “inactive”. `Cc1cc(C=C2C(=O)NC(=O)NC2=O)c(C)n1-c1cccnc1` was tested, and the outcome was “inactive”.
